Data: the supplement of paper PMC10849652
Of roughly 7,900 targets only a part is listed; those with a hit were picked by preference. About 0.6% of all pairs of compound and target were hits.

compound: c1cn2cc(-c3ccc4cn[nH]c4c3)nc(Nc3ccc(N4CCOCC4)cc3)c2n1 [entospletinib]; experiment: log2 fold change, soluble protein after heating vs DMSO (PISA); higher = thermal stabilisation; K562 cells, 10 uM, 30 min; active = over 0.2 and 3.5 SD of the protein, either way, in both replicates (recomputed)
In short: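 K562 cells (2×10^6 cells/mL) were treated with 10 μM compound for 30 min, and aliquots were heated for 3 min over 48°C-58°C. Pooled aliquots were extracted in PBS with 0.5% NP-40 at 4°C, and the supernatant after 21,000xg for 90 min was measured by TMTpro 16plex LC-MS/MS with channel sums equalised. Reported thermal stability, relative to control samples and from duplicates, is a log2 fold change.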

Sequence of UniProt O00458 (O00458 whole entry, looked up): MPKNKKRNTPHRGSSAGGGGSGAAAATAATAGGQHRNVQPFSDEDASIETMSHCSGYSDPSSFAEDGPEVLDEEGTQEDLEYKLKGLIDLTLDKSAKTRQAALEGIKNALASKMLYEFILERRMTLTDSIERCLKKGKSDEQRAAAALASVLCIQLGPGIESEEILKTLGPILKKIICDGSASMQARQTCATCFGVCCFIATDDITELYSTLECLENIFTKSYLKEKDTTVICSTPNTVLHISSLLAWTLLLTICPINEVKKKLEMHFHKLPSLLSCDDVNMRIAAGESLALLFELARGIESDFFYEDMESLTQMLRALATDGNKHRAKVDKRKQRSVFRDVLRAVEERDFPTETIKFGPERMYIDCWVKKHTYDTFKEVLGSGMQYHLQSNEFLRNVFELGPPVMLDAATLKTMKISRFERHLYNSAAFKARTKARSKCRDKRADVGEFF
Sequence of UniProt Q96LB3 (Q96LB3 whole entry, looked up): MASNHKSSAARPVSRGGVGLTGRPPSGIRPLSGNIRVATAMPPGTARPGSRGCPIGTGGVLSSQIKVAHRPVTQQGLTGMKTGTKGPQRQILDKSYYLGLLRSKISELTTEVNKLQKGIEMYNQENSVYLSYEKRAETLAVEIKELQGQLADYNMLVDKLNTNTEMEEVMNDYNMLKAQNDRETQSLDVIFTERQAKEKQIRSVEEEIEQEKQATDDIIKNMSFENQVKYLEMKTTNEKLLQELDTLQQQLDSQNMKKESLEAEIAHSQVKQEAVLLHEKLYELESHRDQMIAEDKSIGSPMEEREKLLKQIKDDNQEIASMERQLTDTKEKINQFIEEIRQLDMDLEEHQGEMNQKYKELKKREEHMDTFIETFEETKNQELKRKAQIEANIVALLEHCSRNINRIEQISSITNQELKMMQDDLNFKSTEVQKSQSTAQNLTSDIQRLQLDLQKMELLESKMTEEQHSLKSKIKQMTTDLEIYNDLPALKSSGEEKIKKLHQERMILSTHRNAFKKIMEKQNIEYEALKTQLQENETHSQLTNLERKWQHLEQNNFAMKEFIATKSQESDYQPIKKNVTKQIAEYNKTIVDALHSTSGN
Sequence of UniProt Q04446 (Q04446 whole entry, looked up): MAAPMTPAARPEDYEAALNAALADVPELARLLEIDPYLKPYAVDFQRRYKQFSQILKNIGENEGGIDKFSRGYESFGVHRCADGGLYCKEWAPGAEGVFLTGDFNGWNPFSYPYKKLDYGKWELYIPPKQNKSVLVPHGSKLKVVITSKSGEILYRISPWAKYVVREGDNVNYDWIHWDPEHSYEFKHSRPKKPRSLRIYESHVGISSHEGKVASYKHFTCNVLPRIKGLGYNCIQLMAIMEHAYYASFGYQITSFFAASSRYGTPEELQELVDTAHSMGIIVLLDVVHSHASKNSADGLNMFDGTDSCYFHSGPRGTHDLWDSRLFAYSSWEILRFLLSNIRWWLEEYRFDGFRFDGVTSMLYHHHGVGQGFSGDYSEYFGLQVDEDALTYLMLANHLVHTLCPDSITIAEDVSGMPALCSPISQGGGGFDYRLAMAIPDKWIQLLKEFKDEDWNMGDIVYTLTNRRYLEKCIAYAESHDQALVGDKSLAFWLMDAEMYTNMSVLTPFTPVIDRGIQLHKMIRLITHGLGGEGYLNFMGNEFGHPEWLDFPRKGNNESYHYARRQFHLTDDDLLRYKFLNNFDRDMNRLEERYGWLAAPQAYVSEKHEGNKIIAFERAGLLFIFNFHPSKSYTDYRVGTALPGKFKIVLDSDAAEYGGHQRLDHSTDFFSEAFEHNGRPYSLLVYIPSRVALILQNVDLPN
Sequence of UniProt P00367 (P00367 whole entry, looked up): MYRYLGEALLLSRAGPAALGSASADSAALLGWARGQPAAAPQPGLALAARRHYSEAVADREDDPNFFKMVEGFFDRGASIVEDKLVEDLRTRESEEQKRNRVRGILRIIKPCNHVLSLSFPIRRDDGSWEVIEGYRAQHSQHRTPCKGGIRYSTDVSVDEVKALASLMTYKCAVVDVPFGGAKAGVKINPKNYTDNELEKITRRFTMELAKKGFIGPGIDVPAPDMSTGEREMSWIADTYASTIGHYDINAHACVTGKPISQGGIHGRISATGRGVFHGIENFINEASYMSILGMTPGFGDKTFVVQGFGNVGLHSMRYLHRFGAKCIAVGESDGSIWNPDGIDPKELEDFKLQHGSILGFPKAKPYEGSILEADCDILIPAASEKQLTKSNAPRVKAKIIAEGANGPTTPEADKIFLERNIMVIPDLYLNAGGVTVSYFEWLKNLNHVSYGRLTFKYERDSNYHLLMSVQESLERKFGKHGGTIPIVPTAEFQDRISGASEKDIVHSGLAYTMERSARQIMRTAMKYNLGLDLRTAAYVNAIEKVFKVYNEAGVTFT
Sequence of UniProt Q86VS8 (Q86VS8 whole entry, looked up): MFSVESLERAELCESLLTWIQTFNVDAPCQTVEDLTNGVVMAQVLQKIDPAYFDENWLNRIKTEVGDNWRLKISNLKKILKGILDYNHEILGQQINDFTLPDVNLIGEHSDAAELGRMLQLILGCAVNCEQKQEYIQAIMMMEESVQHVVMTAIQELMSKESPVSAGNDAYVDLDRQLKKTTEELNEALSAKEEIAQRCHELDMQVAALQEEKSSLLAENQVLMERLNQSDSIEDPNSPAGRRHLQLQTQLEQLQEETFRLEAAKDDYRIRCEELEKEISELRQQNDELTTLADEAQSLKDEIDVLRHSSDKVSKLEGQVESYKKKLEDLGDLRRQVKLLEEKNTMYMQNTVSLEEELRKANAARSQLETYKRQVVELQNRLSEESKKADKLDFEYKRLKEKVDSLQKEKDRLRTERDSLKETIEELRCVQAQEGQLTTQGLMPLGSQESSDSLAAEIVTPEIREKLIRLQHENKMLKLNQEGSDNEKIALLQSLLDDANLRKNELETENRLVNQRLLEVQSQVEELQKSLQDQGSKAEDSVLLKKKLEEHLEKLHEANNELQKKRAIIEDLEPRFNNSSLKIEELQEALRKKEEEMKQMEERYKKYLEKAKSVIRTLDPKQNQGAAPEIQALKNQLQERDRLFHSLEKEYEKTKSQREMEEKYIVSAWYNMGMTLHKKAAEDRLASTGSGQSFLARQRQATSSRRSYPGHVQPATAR
Sequence of UniProt O14929 (O14929 whole entry, looked up): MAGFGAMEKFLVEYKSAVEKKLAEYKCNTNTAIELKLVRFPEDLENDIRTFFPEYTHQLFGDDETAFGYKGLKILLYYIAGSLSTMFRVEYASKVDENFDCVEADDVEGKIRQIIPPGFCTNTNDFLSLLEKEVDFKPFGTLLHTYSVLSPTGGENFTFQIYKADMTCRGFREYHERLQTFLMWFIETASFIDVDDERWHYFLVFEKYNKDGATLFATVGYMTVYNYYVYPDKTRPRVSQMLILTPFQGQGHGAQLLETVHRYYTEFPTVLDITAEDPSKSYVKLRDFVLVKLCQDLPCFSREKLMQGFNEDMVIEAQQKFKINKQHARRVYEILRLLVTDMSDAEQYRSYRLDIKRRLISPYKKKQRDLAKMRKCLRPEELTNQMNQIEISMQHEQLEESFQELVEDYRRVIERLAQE
Sequence of UniProt Q53R41 (Q53R41 whole entry, looked up): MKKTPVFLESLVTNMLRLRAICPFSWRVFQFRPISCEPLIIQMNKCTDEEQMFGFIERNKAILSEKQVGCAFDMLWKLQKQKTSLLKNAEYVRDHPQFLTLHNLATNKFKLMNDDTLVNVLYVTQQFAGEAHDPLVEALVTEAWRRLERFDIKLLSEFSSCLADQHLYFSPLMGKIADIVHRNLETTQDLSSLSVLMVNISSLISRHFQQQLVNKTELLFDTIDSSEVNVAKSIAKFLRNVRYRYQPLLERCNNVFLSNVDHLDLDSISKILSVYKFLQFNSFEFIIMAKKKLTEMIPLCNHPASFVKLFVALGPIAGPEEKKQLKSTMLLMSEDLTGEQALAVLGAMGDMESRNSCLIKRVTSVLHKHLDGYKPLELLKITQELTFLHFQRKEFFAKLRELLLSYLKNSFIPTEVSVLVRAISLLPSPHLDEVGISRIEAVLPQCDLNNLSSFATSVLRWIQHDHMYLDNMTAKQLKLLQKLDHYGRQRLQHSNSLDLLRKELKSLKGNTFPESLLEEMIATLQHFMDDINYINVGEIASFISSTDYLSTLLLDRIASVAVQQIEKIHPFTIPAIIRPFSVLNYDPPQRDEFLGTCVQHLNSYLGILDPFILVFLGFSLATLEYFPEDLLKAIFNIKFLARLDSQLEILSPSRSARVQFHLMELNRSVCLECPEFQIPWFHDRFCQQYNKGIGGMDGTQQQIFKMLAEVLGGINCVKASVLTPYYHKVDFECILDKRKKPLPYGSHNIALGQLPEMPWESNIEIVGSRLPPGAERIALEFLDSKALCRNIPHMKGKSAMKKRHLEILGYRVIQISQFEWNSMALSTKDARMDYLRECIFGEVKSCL
Sequence of UniProt O95363 (O95363 whole entry, looked up): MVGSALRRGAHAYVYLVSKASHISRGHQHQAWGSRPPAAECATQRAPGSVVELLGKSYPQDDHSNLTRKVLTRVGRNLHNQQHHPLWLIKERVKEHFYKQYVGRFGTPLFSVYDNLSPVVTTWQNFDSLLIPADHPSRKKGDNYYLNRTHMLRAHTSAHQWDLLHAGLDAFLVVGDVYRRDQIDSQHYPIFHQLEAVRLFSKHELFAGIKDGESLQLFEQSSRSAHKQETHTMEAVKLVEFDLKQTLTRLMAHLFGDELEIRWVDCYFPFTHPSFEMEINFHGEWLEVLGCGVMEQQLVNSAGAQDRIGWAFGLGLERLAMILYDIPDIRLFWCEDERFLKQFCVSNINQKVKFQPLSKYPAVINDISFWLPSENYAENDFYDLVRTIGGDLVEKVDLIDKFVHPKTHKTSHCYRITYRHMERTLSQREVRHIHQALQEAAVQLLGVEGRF
Sequence of UniProt O15347 (O15347 whole entry, looked up): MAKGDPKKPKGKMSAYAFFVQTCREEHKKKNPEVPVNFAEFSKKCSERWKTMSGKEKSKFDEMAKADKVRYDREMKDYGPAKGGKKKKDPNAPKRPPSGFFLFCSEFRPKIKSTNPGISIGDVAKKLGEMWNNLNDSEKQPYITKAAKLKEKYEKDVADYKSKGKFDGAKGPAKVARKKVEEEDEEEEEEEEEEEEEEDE

log2 fold change, inactive:
HOOK3 (UniProt Q86VS8) 0.025
FNTA (UniProt P49354) 0.111
GALNT4 (UniProt Q8N4A0) -0.015
HDAC6 (UniProt Q9UBN7) 0.034
GLUD1 (UniProt P00367) 0.173
HDGFL2 (UniProt Q7Z4V5) -0.008
HDAC7 isoform 5 (UniProt Q8WUI4) -0.024
H3-3A (UniProt P84243) -0.131
FASTKD1 (UniProt Q53R41) -0.11
GBE1 (UniProt Q04446) 0.039
GTF2B (UniProt Q00403) -0.04
GDE1 (UniProt Q9NZC3) 0
HIC2 (UniProt Q96JB3) 0.129
HSPA8 (UniProt E9PK54) -0.212
GGA2 (UniProt Q9UJY4) -0.117
GNL3 (UniProt Q9BVP2) -0.12
FUCA1 (UniProt P04066) -0.018
FECH isoform 2 (UniProt P22830) 0.471
GUSB (UniProt P08236) 0.11
FIZ1 (UniProt Q96SL8) 0.042
FUT8 (UniProt Q9BYC5) -0.048
FUCA2 (UniProt Q9BTY2) -0.016
FARS2 (UniProt O95363) 0.011
IFT74 (UniProt Q96LB3) 0.021
GALNT2 (UniProt Q10471) -0.041
HMGB3 (UniProt O15347) 0.097
FDPS (UniProt P14324) -0.007
GNAS (UniProt Q5JWF2) 0.052
GPX4 (UniProt P36969) 0.02
HNRNPF (UniProt P52597) 0.046
GSTP1 (UniProt P09211) -0.03
FLNA (UniProt P21333) 0.062
GTF2A1 (UniProt P52655) 0.051
HIST2H2BF isoform 2 (UniProt Q5QNW6) 0.06
HIP1 (UniProt O00291) -0.04
GAK (UniProt O14976) 0.371
FMC1 (UniProt Q96HJ9) 0
HMOX2 (UniProt P30519) 0.014
HAT1 (UniProt O14929) -0.021
IFRD1 (UniProt O00458) 0.243
